Structures are written as SMILES. Compounds without any hit were thinned out: in the full panel of roughly 83,000, 20% have a hit.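 Plates (96-well) were seeded with cells, treated with compound at one concentration, and incubated for 48 hours before percent growth was determined.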 Unmarked numbers belong to inactive results. Calls of active or inactive are those of the source. Rule for the calls: active = growth percent below 10; inactive = the rest.

Among the data in PubChem BioAssay (NCI) are growth values, retold here.

Common to all, as to assay: NCI-60 one-dose screen, 48 h (100 = growth as untreated, 0 = no growth, -100 = all killed)
What all share (details): 10 µM

Assay [1] relates to NCI-H23 lung.
Assay [2] concerns NCI-H226 lung.
The subject of assay [3] is NCI-H322M lung.
In assay [4] the test system is HOP-62 NSCLC.
The subject of assay [5] is NCI-H460 lung.
In assay [6] the test system is HOP-92 NSCLC.
The test system of assay [7] is NCI-H522 lung.
For assay [8], the system named is A549/ATCC NSCLC.
Assay [9] deals with 786-0 renal.
The test system of assay [10] is COLO 205 colon.

With `COc1cccc(/C=C2\N=C(C)N(CCc3ccc(S(N)(=O)=O)cc3)C2=O)c1`, the growth was 102% in [1]; 104% in assay [2]; 96.5% in assay [3]; 93.5% in assay [4]; 105% in [5]; 92.8% in assay [6]. Further, the growth is 94.5% in assay [7], 101% in assay [8], 90.4% in assay [9] and 131% in [10].

For `CCN1CCN(c2ccc(NC(=O)Nc3ccc(-c4cc(C(=O)NC)c5ncccc5n4)cc3)cc2C(F)(F)F)CC1`, the growth in assay [1] is -99% (active); in assay [2], -61.9% (active); in assay [3] it was -100% (active); in assay [4] it was -92.2% (active); in assay [5], -100% (active); in assay [6] it was -81.8% (active). Moreover, the growth in [7] is -93.3% (active); in [8], -88.4% (active); in assay [9] it was -100% (active); in assay [10] it was -76.3% (active).

Consider `CCOC(=O)C(Cc1ccccc1)N1C(=O)/C(=C/N2N=C(c3ccc(OC)cc3)CC2c2ccc3ccccc3c2)SC1=S` (stereo not given), for which the growth in assay [1] was -55.5% (active); in assay [2], -41.8% (active); in assay [3], 18.2%; in [4], -54.8% (active); in assay [5], -3.96% (active); in assay [6], -8.32% (active). Moreover, the growth in assay [7] was 1.04% (active); in assay [8], 21.7%; in assay [9], 13.8%; in assay [10], -86% (active).

With `COc1ccc(CN2[C@H](C(=O)NCc3ccc(C(=O)NO)cc3)Cc3c([nH]c4ccccc34)[C@H]2C2CC2)cc1`, the growth was 52.3% in assay [1]; 55.8% in assay [2]; 59.4% in [3]; 63.1% in assay [4]; 33.6% in assay [5]; 40.1% in assay [6]. In addition, the growth is 22.2% in assay [7], 61.3% in [8], 61.7% in assay [9] and 47.3% in assay [10].

For the compound `CC1CC(c2ccc(N(C)C)cc2)=NN1c1nc(O)c(C2=c3cc(Br)ccc3=NC2=O)s1` (stereo not given), the growth was 1.13% (active) in assay [1]; 77.8% in assay [2]; 112% in [3]; 92.7% in assay [4]; 63.8% in assay [5]; 83.8% in [6]. Moreover, the growth in assay [7] is 70.2%; in assay [8], 72.6%; in assay [9], 94%; in assay [10], 99.7%.

Regarding `CN(CCO)c1oc(-c2ccccc2)nc1[P+](c1ccccc1)(c1ccccc1)c1ccccc1`, the growth in [1] was -5.17% (active); in assay [2], -11.8% (active); in assay [3] it was 19.8%; in [4], 13.2%; in [5] it was 6.61% (active); in assay [6] it was -24.2% (active). The growth in assay [7] was -9.01% (active); in assay [8] it was 22.3%; in assay [9] it was 14.2%; in [10], -59.6% (active).

For the compound `N#Cc1c(-c2ccc(Cl)cc2)cc(-c2ccccc2)nc1OCc1ccccc1`, the growth in [1] was 76.7%; in assay [2] it was 74.7%; in assay [3], 96.6%; in [4], 84.9%; in [5] it was 51.9%; in assay [6] it was 90.8%. Moreover, the growth in assay [7] is 69.3%; in assay [8], 73.8%; in [9], 107%; in assay [10] it was 106%.

For `COc1cc2c(cc1OC)CN(CCCCOc1cc(O)c3c(=O)cc(-c4ccccc4)oc3c1)CC2`, the growth in [1] was 67.2%; in assay [2], 63.5%; in assay [3], 92.5%; in [4], 80.7%; in [5] it was 49.6%; in [6] it was 64.2%. In addition, the growth in assay [7] was 58.4%; in [8], 67.7%; in assay [9], 23.9%; in [10], -43.8% (active).

For the compound `CCOC(=O)c1sc(N/N=C(\C)c2ccc3c(c2)Nc2ccccc2S3)nc1C`, the growth in assay [1] was 13.9%; in assay [2], 34.8%; in [3], 45.2%; in [4], 43.7%; in assay [5] it was 5.63% (active); in assay [6], -9.2% (active). For the same compound, the growth in assay [7] was 30.9%; in assay [8], 29.2%; in assay [9], 33.6%; in [10], -42.2% (active).

Turning to `COc1ccc([C@H]2C(C(=O)c3ccc(Cl)cc3)C3(N[C@@H]2c2ccccc2)C(=O)Nc2ccc(Br)cc23)cc1` (stereo not given in full), the growth is -47.4% (active) in assay [1]; -42.5% (active) in assay [2]; 21.6% in assay [3]; -8.82% (active) in assay [4]; -44.4% (active) in [5]; -20.6% (active) in assay [6]. Also, the growth in assay [7] is 6.07% (active); in [8] it was 17.3%; in assay [9], -17.5% (active); in assay [10] it was -92% (active).

Consider `O=S(=O)(c1ccc(Cl)cc1)c1nc(-c2ccccc2)oc1S(=O)(=O)c1ccc(Cl)cc1`, for which the growth in [1] is 78.9%; in [2] it was 87.5%; in assay [3] it was 101%; in assay [4], 91.3%; in assay [5] it was 98%; in [6], 85.7%. The growth in [7] was 88.1%; in assay [8], 94.2%; in assay [9] it was 94.9%; in assay [10] it was 102%.

In the case of `O=C1Nc2ccc(F)cc2/C1=C/c1cccc(OCc2ccccn2)c1`, the growth in [1] was 58.3%; in [2], 49.9%; in assay [3] it was 77%; in [4] it was 78.9%; in assay [5], 36.5%; in assay [6], 26.5%. Further, the growth in assay [7] is -14.1% (active); in assay [8], 77.4%; in assay [9] it was 56%; in assay [10] it was 98.8%.

On to `O=C(Nc1ccc(I)cc1)Nc1nc2ccc([N+](=O)[O-])cc2s1`, for which the growth in assay [1] was -95.9% (active); in assay [2], -74.2% (active); in assay [3], -86.6% (active); in assay [4], -90.4% (active); in assay [5] it was -72.1% (active); in assay [6], -87.9% (active). Besides, the growth is -89.4% (active) in assay [7], -91.6% (active) in assay [8], -100% (active) in assay [9] and -92.2% (active) in [10].
